This is a sample that favours compounds with a hit; in the whole collection about 7.3% have one here.
HCMV antiviral: inhibitors of human cytomegalovirus; HFF cells, HCMV-luciferase reporter, 72 h; stronger effect = lower value; activity change, negative = inhibition, % at 57.5 µM; 410,000 tested, 4.5% active; in the data active = activity change below about -60%; inconclusive = no clear call, values can overlap the other calls; inactive = above about -39%
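Steps: HFFs plated, 16 h 37C; compounds added; HCMV-luciferase added to MOI 1 PFU/cell; 72 h 37C; OneGlo reagent, 5 min room temperature; luminescence read, normalized to controls.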
AmpC detergent: blocks E. coli AmpC beta-lactamase in detergent assay; AmpC hydrolysis of nitrocefin, absorbance 480 nm, 0.01% Triton; 370,000 tested, 0.041% active; P00811; Potency, µM (series often up to 114 µM), for inactives: at the highest dose activity change, negative = inhibition, usual class: inhibitors;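 also: potency is read from the fitted curve at half-maximal effect; 0% = no-compound wells and -100% = no-enzyme wells; nearly all actives have a fitted effect of over 25% in size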
Target sequence (P00811 whole entry, looked up): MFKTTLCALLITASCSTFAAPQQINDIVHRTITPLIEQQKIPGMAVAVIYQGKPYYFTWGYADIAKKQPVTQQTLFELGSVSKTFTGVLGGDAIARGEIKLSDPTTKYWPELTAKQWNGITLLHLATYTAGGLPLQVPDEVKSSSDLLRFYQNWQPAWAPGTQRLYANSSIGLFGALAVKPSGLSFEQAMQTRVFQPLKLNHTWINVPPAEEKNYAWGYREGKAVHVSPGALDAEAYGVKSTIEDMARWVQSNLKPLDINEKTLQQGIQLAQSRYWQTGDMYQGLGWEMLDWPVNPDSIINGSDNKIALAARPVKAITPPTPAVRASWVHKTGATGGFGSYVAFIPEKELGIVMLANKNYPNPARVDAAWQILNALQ
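AmpC (5.3 nM in the dispensed reagent) in 20 mM phosphate pH 7.0 with 0.01% (detergent screen) or 0.0001% Triton X-100 was preincubated with compounds for 15 min at room temperature. Nitrocefin was then added from an 800 uM solution, and hydrolysis was followed at 480 nm.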
AmpC no deterg: blocks E. coli AmpC beta-lactamase in detergent-free assay. 330,000 tested, 0.52% active. AmpC nitrocefin hydrolysis, absorbance 480 nm, 0.0001% Triton. Potency, µM (series often up to 57.1 µM), inactives show at the top dose activity change, negative = inhibition, actives largely listed as inhibitors. AID 485341. P00811;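 also: potency is read from the fitted curve at half-maximal effect; plate controls were no compound for no effect and no enzyme for full effect; nearly all actives have a fitted effect of over 20% in size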
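AmpC (5.3 nM in the dispensed reagent) in 20 mM phosphate pH 7.0 with 0.01% (detergent screen) or 0.0001% Triton X-100 was preincubated with compounds for 15 min at room temperature. Nitrocefin was then added from an 800 uM solution, and hydrolysis was followed at 480 nm.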
FMDV antiviral: foot and mouth disease virus antiviral activity; 410,000 tested, 1.2% active; FMDV antiviral cell-based qHTS; Potency, µM (doses to about 57.9 µM), for inactives: at the highest dose activity change, negative = inhibition, usual class: inhibitors; calls by dose curve; tested in HEK293T cells; also: read-out not given here; potency is read from the fitted curve at half-maximal effect; nearly all actives have a fitted effect of over 45% in size
HCV inh: HCV inhibition; Huh7.5.1 HCVcc-Cre infection, luciferase reporter, 44 h; AID 651820; 340,000 tested, 3.4% active; Potency, µM (titrated, usually from 41.8 µM), for the others: at the top dose activity change, negative = inhibition, hits mostly inhibitors; also: potency is read from the fitted curve at half-maximal effect
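Cells (1,000/well) were plated 4 h before compound, then infected with HCVcc-Cre virus (~0.5 moi). After 44 h further culture, infection was read as luciferase luminescence following a 15 min substrate incubation at room temperature.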
* hit, by the source's call; ? = inconclusive; . = not tested or not shown; + = active, no number; [ ] = remark or other dose. Unless noted, calls follow the shape of the dose curve; as a rule, active = well fitted curve in the direction sought with a large enough effect; inconclusive = small, poorly fitted or top-dose-only effect, or another doubt; inactive = no such curve, though single readings can be large; an effect the other way counts as inactive or inconclusive. Unless noted, % is scaled to controls: 0 for no effect and ±100 for the full control effect.

SMILES | HCMV antiviral | AmpC detergent | AmpC no deterg | FMDV antiviral | HCV inh
COc1ccc(CN(C)C(=O)CNC(=O)c2sc3ccccc3c2Cl)c(OC)c1 | ? | . | . | -28.3% | .
C=CCn1c(C)cc(C(=O)Cn2ncc(Cl)c(Cl)c2=O)c1C | -98.4* | ? | -16.9% | ? | 12.6µM*
COc1ccc(S(=O)(=O)N2CCCCCC2)cc1C(=O)N(CC(C)C)C1CCS(=O)(=O)C1 (stereo not given) | 48.4 | -13.4% | 106.7% | -14.1% | ?
Cc1ccc(Cl)cc1N1CCN(C(=O)CCNS(=O)(=O)c2ccc3c(c2)CCN3C(=O)C2CC2)CC1 | -21.9 | -3.2% | . | ? | .
O=[N+]([O-])c1cccc(/C=N/Nc2nc(N3CCCCC3)nc(N3CCCCC3)n2)c1 | -10.5 | ? | -28.2% | -27.5% | 5.62µM*
CCOc1ccc(/C=C/C(=O)Nc2ccc(C(N)=O)cc2)cc1OC | -39.5 | -14.9% | 17.6% | -20.1% | 4.6%
O=C(COCc1cc(-c2ccc3c(c2)OCO3)on1)Nc1cccnc1Cl | -5.1 | -0.3% | 0.7% | 33.4% | -0.7%
CCC(=O)Nc1ccc(-c2ccc(N3CCC(C)CC3)nn2)cc1 | . | ? | -21.3% | 17.7% | -9.7%
CCOc1ccc(S(=O)(=O)N2CCC(C(=O)NCc3ccccn3)CC2)cc1C | -25.5 | -9.3% | 88.1% | -19.6% | -6.6%
Cc1c(Cl)cccc1NC(=O)CNC(=O)Cc1n[nH]c(=O)c2ccccc12 | 10.5 | . | -3.2% | -16.7% | 4.4%
O=C(Sc1cccc2cccnc12)c1ccccc1Br | -96.9* | -7.0% | -26.5% | . | .
O=C(OCn1ncc(Cl)c(Cl)c1=O)c1ccccc1Cl | -103.2* | ? | -19.7% | 10µM* | 3.98µM*
C=CCN=c1scc(-c2ccco2)n1/N=C/c1ccc(O)c(O)c1O | 14.9 | 1.7% | 4.47µM* | ? | 19.6%
C/C(=N\Nc1cccc([N+](=O)[O-])c1)c1cc(F)ccc1O | -26.8 | 7.9% | -27.0% | 21.2% | 10µM*
COc1ccc(Cc2nc(-c3ccc(-n4cccc4)cc3)no2)cc1 | -24.1 | -9.2% | -19.6% | -8.6% | -10.6%
CC(C)Oc1ccc(Br)cc1C(=O)N/N=C/c1c[nH]c2ccccc12 | -29.0 | 5.0% | -26.5% | -9.5% | 10µM*
Cc1oc(-c2ccccc2Cl)nc1CSCC(=O)NC1CCCC1 | -74.9* | ? | 19.4% | -14.1% | -12.0%
O=C(Nc1noc2ccccc12)c1c(F)cccc1F | 165.0 | 10.7% | . | -15.4% | .
Oc1ccc(Nc2nccc3[nH]c(-c4ccccc4)cc23)cc1 | -0.7 | . | . | . | .
CC(C)N(C(=O)CSc1nc(Cc2ccccc2)nc2ccccc12)C(C)C | -38.3 | -13.7% | 27.4% | -23.7% | ?
CC(=O)Oc1ccccc1Cn1c(C)c(C(=O)NCc2cccc([N+](=O)[O-])c2)sc1=O | 23.7 | . | . | -5.0% | .
COc1ccc(CCNC(=O)C(=O)NCC2OCCN2S(=O)(=O)c2ccc3c(c2)OCCO3)cc1OC (stereo not given) | -15.8 | -4.5% | 149.3% | -11.8% | ?
Cc1cc(NC(=O)CSc2nc(-c3ccco3)cc(C(F)(F)F)n2)n(-c2ccccc2)n1 | -32.1 | -5.5% | -18.9% | -5.0% | 31.6µM*
COC(=O)c1cc(C(=O)NNC(=O)c2ccc3c(c2)OCO3)cc([N+](=O)[O-])c1 | -17.0 | -6.8% | -20.5% | -24.9% | 7.6%
Cc1cc(Nc2cccc(C(F)(F)F)c2)nc2ccc(NC(=O)c3cncc(Br)c3)cc12 | ? | 19.2% | . | 31.6µM* | .
SMILES | HCMV antiviral | AmpC detergent | AmpC no deterg | FMDV antiviral | HCV inh
CC(C)c1ccc(NC(=O)N2CCN(c3ccc(Cl)c(Cl)c3)CC2)cc1 | -79.3* | 8.7% | . | ? | .
CCN(CC)CCn1nc2c3c(cccc3c1=O)-c1ccccc1-2 | -98.9* | -7.7% | 30.5% | ? | 10µM*
CCN(C(=O)CSc1nc(-c2ccccc2)no1)c1cccc(C)c1 | -106.5* | 6.8% | . | ? | .
COc1cc(SC)ccc1C(=O)OCC(=O)NCCC1=CCCCC1 | -14.9 | -11.4% | 36.0% | -8.9% | -9.4%
Cc1cc(SCC(=O)Nc2ccc(O)cc2)n2nc(C)c(-c3ccccc3)c2n1 | -61.9* | 0.1% | -50.5% | -24.0% | ?
Cc1ccc(CC2SC(=O)NC2=O)cc1Cl (stereo not given) | -25.8 | ? | -28.6% | 1.4% | 8.0%
Brc1ccc2c(c1)C(OC1CN3CCC1CC3)c1ccccc1CS2 (stereo not given) | -26.6 | -13.5% | 124.7% | -10.6% | 31.6µM*
NC(=O)[C@@H]1CCCN1C(=O)CCN1Cc2ccccc2OC(c2ccccc2F)C1 (stereo not given in full) | . | . | . | -10.3% | .
CCCn1c(=O)sc2cc(NC(=O)c3ccc(OC)c(Br)c3)ccc21 | ? | -2.2% | . | -24.5% | .
CC1C(=O)N(Cc2ccc([N+](=O)[O-])cc2)c2ccccc2N1C(=O)c1c(F)cccc1F (stereo not given) | ? | -4.6% | 1.2% | 35.5µM* | ?
COc1ccc(CN2CCOc3c(cc(-c4cccc(OC)n4)cc3OC)C2)c(O)c1 | . | . | . | -1.7% | .
COCCCNC(=O)c1cc(-c2ccc(OC)cc2)nc2n[nH]c(-c3ccc(Cl)cc3)c12 | -8.0 | -5.6% | . | 0.1% | .
N#Cc1c(-c2ccc(F)cc2)nc2n(c1=O)CCS2 | -17.2 | -10.5% | -21.3% | 1.4% | 22.4µM*
CCOC(=O)C(C(C)=O)c1c(Br)c(O)c(O)c2c(C(=O)c3ccc(C)cc3)coc12 (stereo not given) | -96.1* | -5.9% | -45.6% | -29.1% | .
Cc1ccc2nc(C3CCN(S(=O)(=O)c4ccc5ccccc5c4)CC3)[nH]c2c1 | -79.8* | -8.7% | . | . | ?
CC(=O)c1ccc(N2CCN(c3ncnc4c3cnn4-c3cc(Cl)ccc3C)CC2)cc1 | -8.4 | -4.2% | . | 14.1µM* | .
CCC1C(=NO)C(CC)C(c2ccccc2)NC1c1ccccc1 (stereo not given) | -100.7* | 0.4% | -37.5% | ? | ?
CC(C)[C@@H](C(=O)NC1CC1)N1C(=O)N2CCc3c([nH]c4ccccc34)[C@@]2(C)C1=O | 54.5 | ? | 81.1% | -27.2% | -22.5%
Cc1cc(SCC(=O)Nc2cccc(S(=O)(=O)N3CCOCC3)c2)nc2ccccc12 | -18.8 | -5.9% | 0.0% | -10.3% | 12.6µM*
COc1ccccc1CNC(=O)c1nn(C)c2c1CS(=O)(=O)c1ccccc1-2 | + | -6.4% | -16.3% | -9.8% | -12.6%
Cc1ccc(S(=O)(=O)c2nc(S(C)(=O)=O)sc2N2CCC(O)CC2)cc1 | -20.2 | 1.5% | 21.8% | -3.7% | 2.6%
CCCCOc1ccc(C(=O)NCCS(=O)(=O)N2CCN(c3ccccc3OC)CC2)cc1 | -25.9 | 21.1% | . | 14.1µM* | .
COc1ccc(Cl)cc1C(=O)Nc1ccc2c(c1)OCCO2 | 196.8 | -10.6% | -17.4% | 60.2% | ?
O=C1NCCN(CC2CCN(CC3CCCC3)CC2)C1=O | 0.0 | . | . | -7.3% | -48.5%
Cc1cccc(N2CCN(C(=O)c3cnn(-c4cccc(Cl)c4C)c3C3CCNCC3)CC2)c1C | -98.6* | 1.0% | . | -18.9% | .

Assay outcomes from PubChem.
